Results filed as inconclusive are left out. Calls of active or inactive are those of the source. Calls follow the shape of the full dose curve.
Each molecule was assayed against Retinoic acid receptor RXR-alpha (Homo sapiens) (UniProt P19793) (assay: qHTS assay to identify small molecule agonists of the RXR signaling pathway (AID 1159527; also: nearly all actives have a fitted effect of over 35% in size)). Conditions: HEK293T RXRa-UAS-bla, beta-lactamase ratio, 16 h; series mostly up to 76.8 µM; activation: at the top concentration.
Sequence of Retinoic acid receptor RXR-alpha (Homo sapiens) (P19793 whole entry, looked up): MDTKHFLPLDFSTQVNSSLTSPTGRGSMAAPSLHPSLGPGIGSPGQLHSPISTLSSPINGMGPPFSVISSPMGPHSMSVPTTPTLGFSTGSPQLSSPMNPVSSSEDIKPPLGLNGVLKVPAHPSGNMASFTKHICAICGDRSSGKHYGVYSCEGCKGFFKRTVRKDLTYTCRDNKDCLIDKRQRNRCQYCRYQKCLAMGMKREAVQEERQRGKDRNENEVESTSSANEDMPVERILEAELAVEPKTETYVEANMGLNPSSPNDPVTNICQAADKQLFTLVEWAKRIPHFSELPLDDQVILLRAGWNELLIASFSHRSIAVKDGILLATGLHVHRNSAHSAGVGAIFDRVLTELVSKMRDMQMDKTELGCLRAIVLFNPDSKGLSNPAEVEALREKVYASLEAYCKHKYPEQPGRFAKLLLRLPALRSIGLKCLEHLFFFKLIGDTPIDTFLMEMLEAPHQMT
Text: U.S. Tox21 Program National Center for Advancing Translational Sciences [NCATS] NIH Chemical Genomics Center [NCGC] U.S. Environmental Protection Agency [EPA] National Institutes of Environmental Health Sciences [NIEHS] National Toxicology Program [NTP] U.S. Food and Drug Administration [FDA] Tox21 Assay Overview: The Retinoid X receptor (RXR), a nuclear hormone receptor expressed in liver, spleen, placenta, epidermis, central nervous system. These receptors are able to form homo and heterodimers with other nuclear receptors and due to this heterodimerizing ability, RXR functions as master regulators producing diverse physiological effects. Three subtypes of RXR exist; alpha, beta and gamma. Retinoid X receptor alpha (RXR-alpha) has potential roles in metabolic signaling pathways, skin alopecia, dermal cysts, cardiac development, insulin sensitization etc. Therefore screening environmental chemicals on RXR-alpha signaling can be used for the studies focused on such therapeutic applications. For quantification of RXR-alpha ligands signaling, GeneBLAzer RXR alpha-UAS-bla HEK 293T (Life Technologies, Carlsbad, CA) cells containing a beta-lactamase reporter-gene under control of Retinoid X receptor-alpha response element were used to screen Tox21 10K library.
Tox21 Assay Protocol Summary: RXR-alpha HEK 293T cells were dispensed at 2,000 cells/6 uL of assay medium containing 2% charcoal-stripped FBS using a Multidrop Combi (ThermoFisher Scientific, Waltham, MA) dispenser. The assay was performed in black wall/clear-bottom 1536-well plates (Greiner Bio-One North America Inc. Monroe, NC). 9-cis retinoic acid was used as a positive control in the agonist mode screen. After the assay plates were incubated at 37 C and 5% CO2 for 5 hr, 23 nL of compounds dissolved in DMSO, positive controls or DMSO only were transferred to the assay plate by a Pintool station (Kalypsys, San Diego, CA). The assay plates were incubated at 37 C and 5% CO2 for 16 hr. One uL of LiveBLAzer B/G FRET substrate (Life Technologies) was added using a Flying Reagent Dispenser (Aurora Discovery, San Diego, CA) and the plates were incubated at room temperature for 2 hr. Fluorescence intensity (405 nm excitation, 460/530 nm emission) was measured using an Envision plate reader (PerkinElmer, Shelton, CT).
For `CCOC(=O)Cc1ccccc1`, the “activation” value was -0.152% (inactive).
For `ClSC(Cl)(Cl)Cl`, the “activation” value was 6.42% (inactive).
In the case of `CCNc1nc(NC(C)C(C)C)nc(SC)n1` (stereo not given), the “activation” value is reported as 16.3% (inactive).
With `CCC1(CC)C(=O)N=C(O)NC1=O` the “activation” value was 13% (inactive).
`c1cc[n+]2c(c1)-c1cccc[n+]1CC2` was tested, and the “activation” value was 6.38% [at 35.3 µM] (inactive).
In the case of `S=C=Nc1ccccc1`, the “activation” value is reported as -3.04% (inactive).
With `CN` the “activation” value was 8.02% (inactive).
For `CC(Cl)CCl` (stereo not given), the “activation” value was 5.79% (inactive).
`O=[N+]([O-])c1ccccc1-c1ccccc1` was tested, and the “activation” value was -12.8% (inactive).
In the case of `C=CC(=C)C`, the “activation” value is reported as -1.37% (inactive).
For `COCCC#N`, the “activation” value was 3.24% (inactive).
For `BrCC(Br)(Br)Br`, the “activation” value was 6.27% (inactive).
In the case of `CCC[CH2][Sn]([CH2]CCC)([CH2]CCC)[CH2]CCC`, the Potency is reported as 0.0871 µM (active).
`CNN` was tested, and the “activation” value was 7.5% (inactive).
With `c1csc(-c2ccc(-c3cccs3)s2)c1` the Potency was 21.9 µM (active).
In the case of `Oc1ccc(Cl)c(Cl)c1`, the “activation” value is reported as -10.5% (inactive).
`CCCCC(CC)COC(=O)OOC(C)(C)C` (stereo not given) was tested, and the “activation” value was 3.53% (inactive).
`Oc1ccc2[nH]cc(CCCCN3CC=C(c4ccccc4)CC3)c2c1` was tested, and the “activation” value was -7.16% [at 35.3 µM] (inactive).
In the case of `CCCCN(CCCC)C(=S)S`, the “activation” value is reported as -14.4% (inactive).
For `CCCCCCCCCCCCCCn1cc[n+](C)c1`, the “activation” value was -15.3% (inactive).
With `CCn1cc[n+](C)c1` (tested in a mixture with another compound) the “activation” value was -8.36% (inactive).
In the case of `NC(=O)C(Cl)Cl`, the “activation” value is reported as 0.248% (inactive).
For `COC(=O)C(C)N(C(=O)c1ccco1)c1c(C)cccc1C` (stereo not given), the “activation” value was -6.22% (inactive).
In the case of `[Cl-].[Cl-].[Sn+2]`, the “activation” value is reported as 1.35% (inactive).
`N#Cc1c[nH]cc1-c1cccc2c1OC(F)(F)O2` was tested, and the Potency was 1.38 µM (active).
In the case of `ClC1=C(Cl)[C@]2(Cl)[C@H]3[C@H]([C@@H]4C=C[C@H]3C4)[C@@]1(Cl)C2(Cl)Cl`, the “activation” value is reported as -11.8% (inactive).
`CC(Cc1ccc(O)cc1)NCC(O)c1cc(O)cc(O)c1` (stereo not given) was tested, and the “activation” value was 12.9% [at 35.3 µM] (inactive).
In the case of `Brc1ccc(Oc2ccc(Br)cc2Br)c(Br)c1`, the “activation” value is reported as -4.46% (inactive).
`CCN(CC)C(=O)N[C@@H]1C=C2c3cccc4[nH]cc(c34)C[C@@H]2N(C)C1` was tested, and the “activation” value was 0.603% [at 35.3 µM] (inactive).
With `ClC1(Cl)C2(Cl)C3(Cl)C4(Cl)C(Cl)(Cl)C5(Cl)C3(Cl)C1(Cl)C5(Cl)C24Cl` (stereo not given) the “activation” value was 12.7% (inactive).
In the case of `CN/C(=N\[N+](=O)[O-])NCc1cnc(Cl)s1`, the “activation” value is reported as 8.95% (inactive).
For `C#CC1(O)CCCCC1`, the “activation” value was 10.3% (inactive).
In the case of `[O]=[Cr][O][Cr]=[O]`, the “activation” value is reported as -6.93% (inactive).
In the case of `CCCCON=O`, the “activation” value is reported as -0.623% (inactive).
With `FC(F)C(F)(F)OCC(Cn1cncn1)c1ccc(Cl)cc1Cl` (stereo not given) the “activation” value was -1.95% (inactive).
For `Cc1cnc2c(C(=O)O)c(Cl)ccc2c1`, the “activation” value was -2.19% (inactive).
In the case of `O=C(Nc1ccc(F)cc1F)c1cccnc1Oc1cccc(C(F)(F)F)c1`, the “activation” value is reported as -2.18% (inactive).
With `COP(=S)(OC)Oc1ccc([N+](=O)[O-])c(C)c1` the “activation” value was 5.11% (inactive).
For `[O-][Cl+3]([O-])([O-])O`, the “activation” value was -1.62% (inactive).
In the case of `C=CCBr`, the “activation” value is reported as -3.74% (inactive).
% is scaled to controls: 0 for no effect and ±100 for the full control effect; potency is read from the fitted curve at half-maximal effect.
